# Data from PMC5540273 (PLoS ONE, 2017).
# Tested on: AXL
# Details: concentration: 1 μM, replicates: in singlicate; n = 1
# 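Further: KINOMEscan kinase panel screen.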
row,Structure (SMILES),%Inh [%]
1,N#Cc1ccc(Oc2ccc(Nc3ncnc4cc[nH]c34)cc2Cl)cc1,22
2,Cc1cc(N2CCC(NS(=O)(=O)c3ccc(F)cc3)CC2)nc(Nc2cccc(C#N)c2)n1.O=C(O)C(F)(F)F [GSK1653537],7
3,O=C(NCCCN1CCCC1=O)c1cnc(NCc2cc(Cl)ccc2Cl)nc1NC1CCNCC1,41
4,c1ccc(-c2ccc3c(-c4ccnc(Nc5ccc6c(c5)OCCO6)n4)cnn3n2)cc1 [GW818941],11
5,CNc1nccc(-c2c(-c3ccc(F)cc3)ncn2CCCN2CCOCC2)n1 [SB-222516],14
6,C[C@@H]1CCN(C(=O)CO)C[C@@H]1N(C)c1ncnc2[nH]ccc12,0
7,Cn1ccc2ncnc(Oc3ccc(NC(=O)Nc4cccnc4)c(Cl)c3)c21,7
8,O=C(c1ccc(-c2cc(-c3c[nH]nc3-c3ccccn3)ccn2)cc1)N1CCCC1 [GW792479],0
9,O=C(Nc1n[nH]c2nc(-c3ccco3)c(Br)cc12)c1ccc(CN2CCCC2)cc1.O=C(O)[C@H](O)[C@@H](O)C(=O)O [SB-742352],51
10,Nc1n[nH]c2nnc(-c3ccccc3)cc12 [SB-517389],0
11,Oc1ccc2ncnc(Nc3ccc(OCc4ccccc4)cc3)c2c1 [GI262866],5
12,O=C(CCO)NCCn1ccc2ncnc(Nc3ccc(Oc4cccc(C(F)(F)F)c4)c(Cl)c3)c21,0
13,Nc1nc(-c2cccnc2)c(-c2ccnc3ccccc23)s1 [GW684083],7
